Several values for one entry are separate records, joined by “and”; a condition that tells them apart may be missing. Identical values can stand only once. The panel holds about 83,000 compounds, 20% with a hit somewhere; the sample as a whole holds those more often.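 Compound tested at a single concentration for 48 hours in 96-well plates; a percent growth value below 10 was scored as active.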 Activity calls are given as the source filed them.
tested on: MDA-MB-468 breast; test: NCI-60 one-dose screen, 48 h (100 = growth as untreated, 0 = no growth, -100 = all killed); conditions: 10 µM unless noted

SMILES	growth
COc1ccc(/C=C2\CN(C(=O)C(Cl)Cl)C/C(=C\c3ccc(OC)c(OC)c3)C2=O)cc1OC	-14.2% (active)
N=C(N)c1ccc(-c2ccc(-c3ccc4ccccc4c3)s2)cc1	101% (inactive)
COc1cc([N+](=O)[O-])c2ncccc2c1O	95.1% (inactive)
CN1NC(c2ccccc2)NN(C)C1=O	108% (inactive)
O=[N+]([O-])c1ccc(/C=N\Nc2ccccc2)cc1	94.7% (inactive)
Oc1[nH]c2ccccc2c1/C=c1/cc2c(c(-c3ccc(F)cc3)n1)=Nc1ccccc1-2	-60.8% (active)
Clc1ccc(C(/C=C/c2sc(Cl)nc2Cl)=N/Nc2cc(Cl)cc(Cl)c2)cc1	107% (inactive)
NS(=O)(=O)c1ccc(Cn2c(SCC(=O)N/N=C/c3ccccc3O)nc3ccccc3c2=O)cc1	52% (inactive)
N#CC1=C(N)Oc2c(sc3c(F)cccc23)C1c1ccc(F)cc1 (stereo not given)	26.5% (inactive)
CC(=O)Nc1cccc(Cl)c1C	103% (inactive)
Cc1ccc(/C=C2/C(=O)Nc3cc(Cl)c(-c4csc(N)n4)cc32)cc1	15.2% (inactive)
Cn1c(=O)c2[nH]c(SCC(=O)Nc3ccc(C(=O)/C=C/c4ccccc4Cl)cc3)nc2n(C)c1=O	76.4% (inactive)
COc1cc2c(cc1-c1c(C)noc1C)ncc1nc(C3CCCC3)n([C@H](C)COC(F)F)c12	32.7% (inactive)
COc1cccc(-c2nc3sccn3c2/C=C/C(=O)c2ccc(C(F)(F)F)cc2)c1	75.6% (inactive)
O=C1Nc2c(c(=O)n(-c3ccccc3)c3ccccc23)C(c2ccc(Cl)cc2)N1 (stereo not given)	119% (inactive)
Cc1nc2cc(Nc3nc(Nc4ccc(F)cc4)nc(N4CCN(C)CC4)n3)ccc2n1Cc1ccccc1	-32.7% (active)
COc1ccccc1Nc1nc2c(s1)C1=CC[C@H]3[C@@H]4CC[C@H]([C@H](C)CCCC(C)C)[C@@]4(C)CC[C@@H]3[C@@]1(C)CC2	113% (inactive)
COc1ccc(/C(=N\O)c2cc(OC)c(OC)c(OC)c2)c(OC)c1N	29.2% (inactive)
O=C(C(=Cc1ccccc1)C(=O)c1ccccc1)c1ccccc1	63.4% (inactive) and 89.4% (inactive)
CC(C)CCC[C@@H](C)[C@H]1CC[C@H]2[C@@H]3CC=C4C[C@@H](C(C(=O)O)C(=O)O)CC[C@]4(C)[C@H]3CC[C@]12C	-32% (active)

SMILES	growth
C#C[C@]1(O)CC[C@H]2[C@@H]3CC=C4c5sc(Nc6ccccc6)nc5CC[C@]4(C)[C@H]3CC[C@@]21C	7.27% (active)
CCCCCCCCCCCC(=O)NCCCN(C)C	111% (inactive)
CCOC(=O)c1c(N)c(C#N)cn1-c1cc(OC)c(OC)c(OC)c1	103% (inactive)
Cc1cc(O)c2c(c1)C[C@H]1[C@@H]3CC[C@H]4CC(=O)CC[C@]4(C)[C@H]3CC(=O)[C@]21C	71.4% (inactive)
COc1ccc(/C=C/C(=O)c2c(O)c(C)c(O)c3c2OC2=CC(O)=C(C(C)=O)C(=O)[C@]23C)cc1	-40.1% (active)
COc1ccc2[nH]c(=O)c(/C=C/C(=O)/C=C/c3ccc(O)c(OC)c3)cc2c1	-32.1% (active)
CCn1cc(-c2ccnc3[nH]c(-c4cccc(CN(C)C)c4)cc23)c(-c2ccc(NC(=O)N(C)C)cc2)n1	56.5% (inactive)
N#Cc1c2ncccc2c2nnc3cc(Cl)c(Cl)cc3n12	21.7% (inactive)
COc1cc(-c2nc3cc(Cl)c(Cl)cc3[nH]2)ccc1OCC(=O)NN	100% (inactive)
CC(=O)OCC(=O)[C@@]1(O)CC[C@H]2[C@@H]3CCC4=CC(=O)CC[C@]4(C)[C@@]3(F)[C@@H](O)C[C@@]21C	121% (inactive)
COc1ccc2c(c1)c(C(=O)c1nc(-c3cn(C)c4ccccc34)no1)cn2C	108% (inactive)
CC(C)(C)c1cc(O)c(O)c(C(C)(C)C)c1	40.4% (inactive)
C=C1C(=O)O[C@H]2[C@H]1CC/C(COC(=O)NCCc1c[nH]c3ccc(Cl)cc13)=C\CC[C@@]1(C)O[C@@H]21	-59% (active)
Nc1cccc(-c2ccc(COc3ccc(CC4SC(=O)NC4=O)cc3)cc2)c1 (stereo not given)	29.4% (inactive)
Cc1cn2c(/C=C3/C(=O)Nc4c3ccc3ccccc43)c(C(F)(F)F)nc2s1	7.93% (active)
Cc1ccccc1OCC(O)COc1ccccc1C	105% (inactive)
COc1cccc(/C=C2/C(=O)N(Cc3ccco3)SC2=S)c1OC	76% (inactive)
CCO/C=N/C1=C(C#N)C(c2ccc(Cl)cc2)c2c(c3ccc(C)cc3[nH]c2=O)O1 (stereo not given)	96.8% (inactive)
O=C1CCC(C(=O)NN(c2ccccc2)c2ccccc2)N1 (stereo not given)	94.5% (inactive)
CC(=O)O[C@H]1CC[C@@]2(C)[C@@H](CC[C@@H]3[C@@H]2CC(=O)[C@@]2(C)[C@H]3C[C@@H](C3CCCC3=O)[C@@H]2C(C)=O)C1 (stereo not given in full)	114% (inactive)

Source: PubChem BioAssay (NCI)
